# Screens (PubChem)
# ABCB6 inh 2: ABCB6 transporter inhibitors, primary screen, K562-ABCB6 cells, flow cytometry, MLPCN library; K562-ABCB6 porphyrin accumulation, 1 h; active compounds read low; ATP-binding cassette sub-family B member 6 (Homo sapiens), Q9NP58; fluorescence ratio to DMSO, % at 10 µM; 360,000 compounds, 0.19% hits;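 active = fluorescence ratio to DMSO below 75%, the collection mean minus 3 SD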;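 note: signal is porphyrin accumulated inside mitochondria; 100% equals median channel fluorescence of DMSO control wells; lower ratio means ABCB6 inhibition with less porphyrin fluorescence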
# SKN-1 inh: suppressors of acrylamide-induced Pgst-4::GFP reporter in worms, primary screen, SKN-1 inhibitor project, whole organism, uHTS, GFP/RFP fluorescence ratio, strain VP596. C. elegans VP596 Pgst-4::GFP/RFP ratio, 24 h. inhibition, % at 21.8 µM. 360,000 compounds, 0.49% hits. AID 624304, 2012;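 active = interference check ratio from 0.5 to 1.5 plus GFP to RFP signal ratio inhibition reaching or exceeding a fixed threshold, cut at about 30% in these data, passing the limit was not always enough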
# Platelet DG rel: inhibitors of platelet dense granule secretion, primary screen, cell-based, MLPCN, human platelets; human platelet-rich plasma, SFLLRN dense granule ATP release, luminescence; inhibition, %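 (compounds screened at 7.5 µM in platelet-rich plasma)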; 300,000 compounds, 0.22% hits;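 active = mean replicate score, as percent of positive control, at or above 50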
# VLA-4 inh: inhibition in human VLA-4 binding assay, primary screen, VLA-4 allosteric modulator project, MLPCN library, flow cytometry, VLA-4 expressing cells; 330,000 compounds, 0.2% hits; inhibition, % (about 7 µM as worked out from the volumes in the protocol); ligand binding flow cytometry; Integrin alpha-4 (Homo sapiens), P13612; in the data active = inhibition above about 50%
# Target sequence (P13612 whole entry, looked up): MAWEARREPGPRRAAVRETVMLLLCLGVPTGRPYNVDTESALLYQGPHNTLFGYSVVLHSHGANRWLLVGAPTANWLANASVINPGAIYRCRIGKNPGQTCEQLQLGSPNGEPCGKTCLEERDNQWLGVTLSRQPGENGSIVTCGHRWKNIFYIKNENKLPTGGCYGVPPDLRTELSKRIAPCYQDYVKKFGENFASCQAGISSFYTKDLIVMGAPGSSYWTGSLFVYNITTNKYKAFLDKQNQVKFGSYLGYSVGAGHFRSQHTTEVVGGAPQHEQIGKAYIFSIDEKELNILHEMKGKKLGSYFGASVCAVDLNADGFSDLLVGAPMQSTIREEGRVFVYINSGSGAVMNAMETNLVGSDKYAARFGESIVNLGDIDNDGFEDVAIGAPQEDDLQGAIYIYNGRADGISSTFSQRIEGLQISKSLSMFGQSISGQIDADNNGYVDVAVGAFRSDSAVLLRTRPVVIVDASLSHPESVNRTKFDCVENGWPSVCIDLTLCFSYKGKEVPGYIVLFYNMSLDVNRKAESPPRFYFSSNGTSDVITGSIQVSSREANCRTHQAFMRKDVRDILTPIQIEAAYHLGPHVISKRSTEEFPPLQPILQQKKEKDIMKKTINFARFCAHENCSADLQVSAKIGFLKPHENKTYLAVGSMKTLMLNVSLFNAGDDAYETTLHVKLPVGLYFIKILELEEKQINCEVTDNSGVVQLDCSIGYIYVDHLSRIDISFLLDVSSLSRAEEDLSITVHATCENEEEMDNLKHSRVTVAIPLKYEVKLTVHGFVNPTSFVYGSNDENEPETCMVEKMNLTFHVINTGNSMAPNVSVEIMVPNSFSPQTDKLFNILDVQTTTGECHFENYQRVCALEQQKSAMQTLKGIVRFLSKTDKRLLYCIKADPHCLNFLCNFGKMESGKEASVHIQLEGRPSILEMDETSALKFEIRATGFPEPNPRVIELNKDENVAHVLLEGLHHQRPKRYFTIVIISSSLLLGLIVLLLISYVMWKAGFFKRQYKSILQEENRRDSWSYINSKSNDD
# CR mimetic SO: reduction of superoxide in aged yeast, primary screen, HTS; superoxide response (% of plate mean), % at 10 µM; 330,000 compounds, 0.18% hits; S. cerevisiae aged cells, superoxide DHE fluorescence; active compounds read low;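 active = superoxide response under a set limit, about three screen SD below normal, cut at about 65% in these data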;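 note: yeast aged for seven days with compound at 30 °C before DHE staining; 100% = average MFI of all compound-treated wells on the plate with controls excluded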
# * hit, by the source's call; · = not tested or not shown. The list is not random: actives were taken first. Their share in the collection is about 1.2%.
SMILES,ABCB6 inh 2,SKN-1 inh,Platelet DG rel,VLA-4 inh,CR mimetic SO
Cc1nccn1-c1c2c(c(C#N)c3nc4ccccc4n13)CCCC2,96.0,22.0,·,·,·
CS(=O)(=O)c1ccc2nc(NC(=O)c3ccc(=O)[nH]c3)sc2c1,101.0,3.5,4.3,14.0,95.2
CC(=O)c1cccc(NS(=O)(=O)c2ccc3c(c2)oc(=O)n3C)c1,94.0,36.8*,-3.4,3.0,102.9
O=C(/C=C/Nc1ccccc1)c1ccccc1,100.0,35.6*,36.7,8.0,105.0
Cc1[nH]c(=S)c(C#N)c(C)c1CCC#N,104.0,-7.1,75.8*,8.4,105.5
COc1ccc2cc(C3CC(c4ccco4)=NN3S(=O)(=O)c3ccccc3)c(Cl)nc2c1 (stereo unspecified),107.0,8.0,-2.4,0.0,54.5*
Cc1cc(C)n2c(NCc3ccccc3)c(-c3cc4ccccc4o3)nc2n1,922.0,6.6,·,·,·
Fc1ccc(-c2csc(N3CCSCC3)n2)cc1,103.0,41.4*,-0.7,-1.1,107.7
CCSc1ncc(/C=N/Nc2ccccc2)n1C,104.0,45.0*,25.8,-2.2,111.6
Cc1c(Br)cccc1NC(=O)C1(C)CCN1CCc1ccccc1 (stereo unspecified),101.0,-2.8,·,·,·
Cc1ccccc1-c1nnc(-c2ccccc2C)o1,94.0,46.4*,1.2,-2.3,99.4
Cc1ccccc1C(NC(=O)C1CCN(Cc2ccc(Oc3ccccc3)cc2)CC1)c1ccsc1 (stereo unspecified),96.0,-1.8,·,·,·
CCOC(=O)N1CCN(c2ncnc3c2cnn3-c2ccc(OC)cc2)CC1,95.0,47.9*,0.7,·,·
Cc1cccc(NC(=O)C(=O)NCC2CCCN2S(=O)(=O)c2cccs2)c1 (stereo unspecified),98.0,10.6,·,·,·
CCOC(=O)[C@]12CCC=C1N(Cc1ccc3c(c1)OCO3)C(=O)[C@H](CC(=O)NCc1cccs1)C2,98.0,-14.0,·,·,·
O=C(Nc1ccc(-c2cn3ccsc3n2)cc1)C1COc2ccccc2O1 (stereo unspecified),87.0,35.9*,-5.5,0.0,96.3
c1ccc(N=Nc2ccc(C3=NCCO3)cc2)cc1,96.0,53.0*,·,·,·
Cc1ccc(S(=O)(=O)N2C3CC(c4ccccc4)N(S(=O)(=O)c4ccccc4Cl)CC3C(=O)C[C@H]2c2ccccc2)cc1 (stereo partly specified),·,-2.8,·,·,·
Cc1ccc(O)c(C(=O)C=Cc2ccccc2)c1,102.0,-4.0,·,·,·
CC(C)(C)C(=O)c1c(N)[nH]c(C(=O)c2ccccc2)c1-c1cc2ccccc2nc1Cl,96.0,-3.3,·,·,·
O=c1[nH]nc(Cc2ccc([N+](=O)[O-])cc2)c2ccccc12,99.0,31.9*,1.1,12.5,100.2
CC(=O)Nc1cccc(-c2ccnc3c2CC(C(=O)NCc2ccc(N(C)C)cc2)O3)c1 (stereo unspecified),106.0,6.8,·,·,·
CC(C)C[C@@H]1Cc2[nH]c(=S)[nH]c(=O)c2[C@H](CCc2ccccc2)O1,117.0,-3.6,·,·,·
O=S(=O)(c1ccc(N2CCCC2)cc1)C(F)(F)F,96.0,41.8*,-12.3,-0.8,100.6
O=C(Nc1ccccc1F)C1CCCC1,93.0,41.3*,-1.5,7.7,91.4
SMILES,ABCB6 inh 2,SKN-1 inh,Platelet DG rel,VLA-4 inh,CR mimetic SO
CC1(C(=O)NS(=O)(=O)C2CC2)CCCN(C(=O)c2c(F)cccc2F)C1 (stereo unspecified),106.0,8.2,·,·,·
N#C/C(=C\c1ccco1)Sc1nc2ccccc2s1,99.0,44.5*,-5.5,-3.7,107.6
CCOC(=O)c1sc(NC(=O)CN2CC(C)OC(C)C2)nc1C (stereo unspecified),100.0,35.4*,-14.3,21.0,107.8
N#CC1=C(SCC(=O)Nc2nccs2)NC(=O)CC1c1ccccc1 (stereo unspecified),92.0,4.1,1.8,13.3,93.4
Cc1cc2nc(-c3nnnn3Cc3ccccc3)c(=O)[nH]c2cc1C,96.0,1.2,·,·,·
C1CCc2c(nnc3c2-c2nonc2CC3)C1,98.0,7.0,-10.7,9.3,122.8
COc1ccccc1N=c1oc2cc(O)ccc2cc1C(N)=O,95.0,16.8,57.0*,-25.9,101.2
CN(C)c1ccc(N/C=C/C(=O)c2ccccc2)cc1,102.0,1.1,88.4*,2.8,84.6
